Measurements taken from PubChem BioAssay AID2796 (The Scripps Research Institute Molecular Screening Center, 2010).
Hit rate of the full screen: of about 320,000 compounds, about 8,000 (2.5%) were called active. This is one part of a sample in which actives are shown more often than they occur. Rule as the data show it: active = activation above about 47%; inactive = the rest.

target: Aryl hydrocarbon receptor (Homo sapiens) (UniProt P35869); experiment: AHR activators, primary screen, cell-based, luminescence, luciferase reporter, human (AID 2796); conditions: AHR-responsive luciferase reporter cells, at 5 µM, hits give high values;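 also: 0% = vehicle wells and 100% = reference agonist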
Sequence (P35869 whole entry, looked up): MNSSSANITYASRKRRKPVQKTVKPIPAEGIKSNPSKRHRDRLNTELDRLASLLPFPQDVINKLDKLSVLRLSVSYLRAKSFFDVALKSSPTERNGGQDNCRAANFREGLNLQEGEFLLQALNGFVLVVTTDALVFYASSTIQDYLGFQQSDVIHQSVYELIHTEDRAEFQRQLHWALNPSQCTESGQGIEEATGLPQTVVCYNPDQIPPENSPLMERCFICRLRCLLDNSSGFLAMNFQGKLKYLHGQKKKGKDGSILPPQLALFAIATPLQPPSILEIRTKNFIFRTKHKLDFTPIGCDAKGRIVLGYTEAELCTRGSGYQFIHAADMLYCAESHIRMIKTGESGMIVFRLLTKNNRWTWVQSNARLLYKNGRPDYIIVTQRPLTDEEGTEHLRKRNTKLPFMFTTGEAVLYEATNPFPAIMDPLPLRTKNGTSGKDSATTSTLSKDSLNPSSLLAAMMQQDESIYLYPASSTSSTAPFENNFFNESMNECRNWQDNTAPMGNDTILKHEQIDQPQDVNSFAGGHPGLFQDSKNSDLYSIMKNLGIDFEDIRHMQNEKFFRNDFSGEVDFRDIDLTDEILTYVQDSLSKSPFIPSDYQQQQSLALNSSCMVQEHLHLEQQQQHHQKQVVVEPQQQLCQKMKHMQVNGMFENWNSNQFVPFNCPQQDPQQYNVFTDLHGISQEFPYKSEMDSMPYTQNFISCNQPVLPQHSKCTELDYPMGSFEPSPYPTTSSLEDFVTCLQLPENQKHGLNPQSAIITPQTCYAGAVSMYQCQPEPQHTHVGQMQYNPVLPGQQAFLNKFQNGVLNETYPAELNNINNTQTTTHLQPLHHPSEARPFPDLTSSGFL

Q: For `O=S(=O)(c1ccc(Br)cc1)c1nc(-c2ccccc2)oc1N1CCOCC1`, which activation is on record?
A: Its activation is 3.81% (inactive).

Q: Which activation does the source give for `CCOC(=O)c1[nH]c2ccc(OC)cc2c1NC(=O)CCN1CCN(Cc2ccccc2)CC1` here?
A: Its activation is 4.33% (inactive).

Q: For `CC(=O)N[C@H]1[C@H]([C@H](O)[C@H](O)CO)OC(C(=O)O)=C[C@@H]1O`, which activation is on record?
A: Its activation is 0.57% (inactive).

Q: For `Cc1cc2nc3n(c2cc1C)CC1CC(C(=O)NCCC(C)C)N(C)C31` (configuration not stated), which activation is on record?
A: The activation was 2.06% (inactive).

Q: With `CC(C)NS(=O)(=O)c1ccc(NC(=O)c2cccnc2)cc1` as the compound, how does the activation read?
A: The activation was 0.76% (inactive).

Q: With `O=C(c1ccc2c(c1)OCO2)N1CCOCC1` as the compound, how does the activation read?
A: The activation was 0.36% (inactive).

Q: `COc1cc(NC(=O)Nc2ccc(C)cc2)cc([N+](=O)[O-])c1` was tested. Which activation did it give?
A: Its activation is 61.8% (active).

Q: Which activation does the source give for `Cc1ccc(NS(=O)(=O)c2ccc(N/N=C/c3ccccc3OCC(=O)O)c([N+](=O)[O-])c2)c(C)c1` here?
A: Its activation is 2.69% (inactive).

Q: Which activation does the source give for `COc1ccccc1N(C)S(=O)(=O)c1ccc(Cl)c(C(=O)Nc2ccncc2)c1` here?
A: The activation was 17.1% (inactive).

Q: Which activation does the source give for `COc1ccc(OC)c(-c2csc(NC(=O)C3=NNC(=O)CC3)n2)c1` here?
A: Its activation is 12.8% (inactive).

Q: With `COc1ccc(Nc2nc(-c3ccccc3)cs2)cc1` as the compound, how does the activation read?
A: The activation was 91.8% (active).

Q: With `Cc1ccc2c(CC(=O)NCc3cccs3)coc2c1` as the compound, how does the activation read?
A: Its activation is 8.24% (inactive).

Q: How did the activation turn out when `O=C(NCCCn1ccnc1)Nc1ccc(Cl)cc1Cl` was run?
A: The activation was 69.2% (active).

Q: For `c1ccc(Nc2nc(-c3ccncc3)cs2)nc1`, which activation is on record?
A: The activation was 79% (active).

Q: How did the activation turn out when `Cc1c(NC(=O)c2coc(=O)c(Br)c2)c(=O)n(-c2ccccc2)n1C` was run?
A: Its activation is 0.64% (inactive).

Q: With `CCC(C)C(=O)Nc1cc([N+](=O)[O-])ccc1Cl` (configuration not stated) as the compound, how does the activation read?
A: Its activation is 12% (inactive).

Q: Which activation does the source give for `Cc1cccc(NC(=O)c2ccc3ccccc3n2)n1` here?
A: The activation was 82.1% (active).

Q: `O=C(c1ccc(F)cc1)N1CCCC(C(=O)N2CCCCC2)C1` (configuration not stated) was tested. Which activation did it give?
A: Its activation is -0.02% (inactive).

Q: Which activation does the source give for `COc1cc(C2OC(c3cc(OC)c(OC)c(OC)c3)C(C)C2C)cc(OC)c1OC` (configuration not stated) here?
A: Its activation is 3.59% (inactive).

Q: Which activation does the source give for `Cc1cccc(C(=O)N2CCN(S(=O)(=O)N3CCCCC3)CC2)c1` here?
A: Its activation is 0.85% (inactive).

Q: For `CCc1nc2sc(C(=O)O)c(N)c2c2c1CCCC2`, which activation is on record?
A: Its activation is 0.64% (inactive).

Q: With `COc1cccc(-n2cc(C(=O)O)c3ccccc3c2=O)c1` as the compound, how does the activation read?
A: The activation was -1.78% (inactive).

Q: `COc1cccc(NC(=O)[C@H](Cc2c[nH]c3ccccc23)NC(=O)[C@@H]2Cc3ccccc3CN2)c1` was tested. Which activation did it give?
A: The activation was 8.95% (inactive).

Q: Which activation does the source give for `CCOc1ccccc1NC(=O)Nc1cc(OC)ccc1OC` here?
A: Its activation is 71% (active).

Q: How did the activation turn out when `O=C(NNC(=S)Nc1ccc(Br)cc1Cl)c1ccco1` was run?
A: Its activation is 2.47% (inactive).

Q: With `CCN(CC)C(=O)C(=O)Nc1cccc(Br)c1` as the compound, how does the activation read?
A: Its activation is 4.98% (inactive).

Q: For `Cn1ncc2c(N3CCCCC3)nc(NCCCO)nc21`, which activation is on record?
A: Its activation is 5.05% (inactive).
